TDP1 cell noCPT = qHTS for Inhibitors of human tyrosyl-DNA phosphodiesterase 1 (TDP1): qHTS in cells in absence of CPT | Potency, µM (series often up to 46.2 µM), actives largely listed as inhibitors | hit rate 15% among 420,000 | DT40 Tdp1-/- hTDP1 cells, no CPT, ATP luminescence, 48 h; also: nearly all actives have a fitted effect of over 55% in size
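Seeded 400 DT40-hTDP1 cells/well (vehicle DMSO, no 20 nM CPT); pinned compounds; ≥48 hr at 37 °C; CellTiter-Glo luminescence as viability measure.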
HT1080-NT tox = kills 2HG-producing HT-1080-NT fibrosarcoma cells | HT-1080-NT fibrosarcoma viability, CellTiter-Glo ATP luminescence, 48 h | Potency, µM (highest dose often 46.1 µM), actives largely listed as cytotoxic | hit rate 1.6% among 360,000 | AID 686970;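 also: NT is the 2HG producing partner of a matched IDH1 knockdown line; nearly all actives have a fitted effect of over 55% in size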
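Read-out is CellTiter-Glo luminescence after 10 minutes at room temperature, following 48 hours' compound treatment of HT-1080-NT cells (750 cells/well, RPMI, 5% FBS, 37 degrees C).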
KB-3-1 cytotox = kills parental KB-3-1 adenocarcinoma cells. KB-3-1 viability, CellTiter-Glo ATP luminescence, 72 h. Potency, µM (titrated, usually from 46.1 µM), hits mostly cytotoxic. hit rate 1.4% among 400,000. AID 1347075; also: nearly all actives have a fitted effect of over 60% in size
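Using CellTiter-Glo luminescence, growth of non-resistant KB-3-1 adenocarcinoma cells is assessed 72 h after pin-tool compound addition at 37 °C. Normalized responses across the concentration series yield fitted curves.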
HT1080 IDH1KD tx = HT-1080 IDH1 knockdown cell toxicity (counter line); HT-1080 IDH1 knockdown viability, ATP luminescence, 48 h; Potency, µM (titrated, usually from 46.1 µM), actives largely listed as cytotoxic; hit rate 2% among 360,000
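Luminescent ATP read-out (CellTiter-Glo, 10 min at room temperature) after 48 h compound exposure at 37 °C gave viability of IDH1-knockdown HT-1080 cells. Activity was normalised to DMSO and cell-free wells, then fitted as concentration-response curves.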
KB-V1 cytotox = kills drug-selected multidrug resistant KB-V1 cells; KB-V1 MDR cells viability, CellTiter-Glo, 72 h; Potency, µM (titrated, usually from 46.1 µM), usual class: cytotoxic; hit rate 3.4% among 400,000; also: nearly all actives have a fitted effect of over 60% in size
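Cells of the MDR subline KB-V1 are plated, dosed with compound at multiple concentrations, and incubated 72 h at 37 degrees C; CellTiter-Glo is then added and luminescence read after 10 min.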
TDP1 cell CPT = growth inhibition of DT40 Tdp1-/-;hTDP1 cells with camptothecin (screen for TDP1 inhibitors); chicken DT40 Tdp1-/-;hTDP1 cells + 20 nM CPT, ATP luminescence, 48 h; Potency, µM (series often up to 46.2 µM), usual class: inhibitors; hit rate 12% among 420,000; also: nearly all actives have a fitted effect of over 55% in size
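Cell growth measured by CellTiter-Glo luminescence after a minimum 48 h, 37 C compound exposure with 20 nM CPT in Tdp1-knockout DT40 cells stably expressing hTDP1, seeded 400/well; qHTS titration format.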
A number is an active result; [ ] = another dose, or the depositor's remark. An excerpt weighted towards active compounds, which were near 19% of everything screened. Calls follow the shape of the dose curve; as a rule, active = well fitted curve in the direction sought with a large enough effect; inconclusive = small, poorly fitted or top-dose-only effect, or another doubt; inactive = no such curve, though single readings can be large; an effect the other way counts as inactive or inconclusive.

CCCCSc1nc2c([nH]1)c(=S)n(C)c(=O)n2C was read as TDP1 cell noCPT 1.2µM, HT1080-NT tox inactive, KB-3-1 cytotox 7.3µM, HT1080 IDH1KD tx inactive, KB-V1 cytotox 1.5µM and TDP1 cell CPT 1.3µM.
Cc1ccc(S(=O)(=O)N2CCOCC2)cc1C(=O)NCCCN1CCCC1=O was read as TDP1 cell noCPT inactive, HT1080-NT tox inactive, KB-3-1 cytotox inactive, HT1080 IDH1KD tx inactive, KB-V1 cytotox inconclusive and TDP1 cell CPT inactive.
`N#CC1=C(SCC(=O)Nc2ccccc2)NC(=O)CC1c1ccc(O)cc1` (stereo not drawn) gave TDP1 cell noCPT inconclusive, HT1080-NT tox inactive, KB-3-1 cytotox inactive, HT1080 IDH1KD tx inactive, KB-V1 cytotox inactive and TDP1 cell CPT inconclusive.
CC#CC(=O)NCC1(N(C)Cc2ccccc2)Cc2ccccc2C1 was read as TDP1 cell noCPT inactive, HT1080-NT tox inactive, KB-3-1 cytotox inactive, HT1080 IDH1KD tx inactive, KB-V1 cytotox inactive and TDP1 cell CPT inactive.
For CCOc1cc(CNc2ccc(N3CCOCC3)cc2)cc(Br)c1OCC the results were TDP1 cell noCPT 16µM, HT1080-NT tox inactive, KB-3-1 cytotox inconclusive, HT1080 IDH1KD tx inconclusive, KB-V1 cytotox inconclusive and TDP1 cell CPT inconclusive.
Screening CCN1CCc2c(sc(NC(=O)c3ccc(S(=O)(=O)N4CCOCC4)cc3)c2C(=O)OC)C1 returned TDP1 cell noCPT inconclusive, HT1080-NT tox inconclusive, KB-3-1 cytotox inactive, HT1080 IDH1KD tx inconclusive, KB-V1 cytotox inactive and TDP1 cell CPT 8.2µM.
`Cc1ccc2c(c1)C(=O)C(=O)N2Cc1ccc(OC(C)C)cc1` gave TDP1 cell noCPT 0.058µM, KB-3-1 cytotox inconclusive, KB-V1 cytotox inconclusive and TDP1 cell CPT 0.0073µM.
Screening COc1cc(OC)c(C(=O)Nc2ncn[nH]2)cc1OC returned TDP1 cell noCPT inactive, HT1080-NT tox inactive, KB-3-1 cytotox inactive, HT1080 IDH1KD tx inactive, KB-V1 cytotox inactive and TDP1 cell CPT inactive.
Screening Cc1[nH]c2ccccc2c1C(c1ccccn1)N1CCCC1 (stereo not drawn) returned TDP1 cell noCPT 16µM, HT1080-NT tox inactive, KB-3-1 cytotox inactive, HT1080 IDH1KD tx inactive, KB-V1 cytotox inactive and TDP1 cell CPT inconclusive.
Screening CC1(C)CC(=O)C=C(c2n[nH]nc2-c2ccccc2)C1 returned TDP1 cell noCPT inactive, HT1080-NT tox inactive, KB-3-1 cytotox inactive, HT1080 IDH1KD tx inactive, KB-V1 cytotox inactive and TDP1 cell CPT inactive.
Screening COc1ccc(/C(O)=C/C(=O)C(=O)Nc2c(C)n(C)n(-c3ccccc3)c2=O)cc1 returned TDP1 cell noCPT inactive, HT1080-NT tox inactive, KB-3-1 cytotox inactive, HT1080 IDH1KD tx inactive, KB-V1 cytotox 16.4µM and TDP1 cell CPT inactive.
`COc1ccc(-c2ccc(CN3C(C(C)C)C(=O)N(Cc4cn(Cc5ccco5)nn4)CCS3(=O)=O)cc2)cc1` (stereo not drawn) gave TDP1 cell noCPT 20.6µM, HT1080-NT tox inactive, KB-3-1 cytotox inactive, HT1080 IDH1KD tx inactive, KB-V1 cytotox inactive and TDP1 cell CPT inconclusive.
`COc1ccccc1CNc1ncnc2cc(OC)c(OC)cc12` gave TDP1 cell noCPT 23µM, HT1080-NT tox inactive, KB-3-1 cytotox inactive, HT1080 IDH1KD tx inactive, KB-V1 cytotox inactive and TDP1 cell CPT 21µM.
O=C(NCCc1ccccc1)N1c2ccccc2Sc2ccccc21 was read as TDP1 cell noCPT 16.4µM, HT1080-NT tox inconclusive, KB-3-1 cytotox inactive, HT1080 IDH1KD tx inconclusive, KB-V1 cytotox inconclusive and TDP1 cell CPT inconclusive.
`CCC(=O)N1CCc2cc(S(=O)(=O)NCCC(=O)Nc3ccc(N(CC)CC)cc3C)ccc21` gave TDP1 cell noCPT 23µM, KB-3-1 cytotox inactive, KB-V1 cytotox inactive and TDP1 cell CPT inconclusive.
O=S(=O)(/N=C(/c1ccccc1)N1CCCCCC1)c1ccccc1 was read as TDP1 cell noCPT inactive, HT1080-NT tox inactive, KB-3-1 cytotox inactive, HT1080 IDH1KD tx inactive, KB-V1 cytotox inconclusive and TDP1 cell CPT inactive.
Screening CCOc1ccc(NC(=O)CCNC(=O)Cn2ccc3ccccc3c2=O)cc1 returned TDP1 cell noCPT inactive, HT1080-NT tox inactive, KB-3-1 cytotox inactive, HT1080 IDH1KD tx inactive, KB-V1 cytotox inactive and TDP1 cell CPT inactive.
COc1ccc(CCNC(=O)C2CCN(S(=O)(=O)N3CCC(C)CC3)CC2)cc1OC was read as TDP1 cell noCPT inactive, HT1080-NT tox inactive, KB-3-1 cytotox inconclusive, HT1080 IDH1KD tx inactive, KB-V1 cytotox 20.6µM and TDP1 cell CPT inactive.
For CCC(C)NC(=O)CN1C(=O)NC2(CCc3ccccc3C2)C1=O (stereo not drawn) the results were TDP1 cell noCPT inconclusive, HT1080-NT tox inactive, KB-3-1 cytotox inactive, HT1080 IDH1KD tx inactive, KB-V1 cytotox inactive and TDP1 cell CPT inactive.
For COC(=O)c1c(C(=O)OC)c2ccccn2c1C(=O)c1ccc([N+](=O)[O-])cc1 the results were TDP1 cell noCPT inactive, HT1080-NT tox inactive, KB-3-1 cytotox inactive, HT1080 IDH1KD tx inactive, KB-V1 cytotox inactive and TDP1 cell CPT inactive.
For CCOC(=O)c1cccc(NS(=O)(=O)c2cc3[nH]c(=O)c(=O)[nH]c3cc2C)c1 the results were TDP1 cell noCPT inactive, KB-3-1 cytotox inactive, KB-V1 cytotox inactive and TDP1 cell CPT inactive.
For CCOC(=O)c1sc(NC(=O)CCCn2nc([N+](=O)[O-])c(Cl)c2C)c(C(=O)OCC)c1C the results were TDP1 cell noCPT inconclusive, HT1080-NT tox inactive, KB-3-1 cytotox inactive, HT1080 IDH1KD tx inactive, KB-V1 cytotox inconclusive and TDP1 cell CPT inconclusive.
For O=C(O)c1ccc(NCCc2ccc(Cl)cc2)c([N+](=O)[O-])c1 the results were TDP1 cell noCPT inactive, HT1080-NT tox inactive, KB-3-1 cytotox inactive, HT1080 IDH1KD tx inactive, KB-V1 cytotox inconclusive and TDP1 cell CPT inactive.
`COc1cc2oc(=O)c(CC(=O)N3CCCCC3)c(C)c2cc1Cl` gave TDP1 cell noCPT inactive, KB-3-1 cytotox inactive, KB-V1 cytotox inactive and TDP1 cell CPT inactive.
Screening O=C(CSc1nc2ncc(Br)cc2[nH]1)c1cccc([N+](=O)[O-])c1 returned TDP1 cell noCPT inactive, HT1080-NT tox inactive, KB-3-1 cytotox inactive, HT1080 IDH1KD tx inactive, KB-V1 cytotox inactive and TDP1 cell CPT inactive.
N#CC1=C2SCN(c3ccccc3)CN2C(=O)CC1c1cccs1 (stereo not drawn) was read as TDP1 cell noCPT inactive, HT1080-NT tox inactive, KB-3-1 cytotox inactive, HT1080 IDH1KD tx inactive, KB-V1 cytotox inactive and TDP1 cell CPT inactive.
